Experimental data reported in paper PMC4552634, “A New Set of Chemical Starting Points with Plasmodium falciparum Transmission-Blocking Potential for Antimalarial Drug Discovery” (PLoS ONE, 2015).
About 3,200 (25%) of roughly 13,000 compounds showed an effect of 50% or more. This is one part of the list.

These molecules were tested on P. falciparum stage V gametocytes. Conditions: 48 h, 5 µM; inhibitor.
Parameters: BacTiter-Glo ATP luminescence viability of purified stage V gametocytes in 384-well plates, per cent inhibition versus DMSO

SMILES	% Inhibition
CCCCCCCN1CC[C@@H](CCCc2ccnc3ccc(OC)cc23)[C@@H](CNC)C1 [TCMDC-139875]	105.4%
COc1cccc(Nc2nccc(NCC(O)c3ccc(C(F)(F)F)cc3)n2)c1 (stereo not shown) [TCMDC-136594]	-17.97%
CC1(C)N=C(N)N=C(N)N1OCCCOc1ccccc1Cl [TCMDC-131739]	-0.9938%
COc1ccc(-c2cnc(N)nc2N)cc1Cl [TCMDC-137297]	-3.357%
Cc1ccnc(NC(=O)c2cc(-c3cccc([N+](=O)[O-])c3)nc3onc(C)c23)c1 [TCMDC-124591]	3.347%
Cc1cccc2[nH]c(-c3ccc(-c4cccc(NC(=O)Nc5ccc(F)c(F)c5F)c4)cc3)nc12 [TCMDC-133234]	-5.873%
CCN(CCCN1CCCCC1)c1cc(C)nc(Nc2ccc(Cl)cc2C)n1 [TCMDC-132447]	51.94%
O=C(Nc1ccc(Oc2ccccc2)cc1)N[C@H]1CCN(Cc2ccc(OCCCN3CCCCC3)cc2)C1 [TCMDC-141786]	96.23%
O=C(NCCc1ccccc1F)c1cc(Br)cc(N2CCN(c3ccncc3)CC2)c1 [TCMDC-135147]	-5.133%
CCCC(=O)NC(c1ccc(C)cc1)c1ccc2cccnc2c1O (stereo not drawn) [TCMDC-123605]	92.74%
OCCN1CCN(Cc2ccc(-c3ccc(-c4nc5ccc(F)cc5[nH]4)cc3)cc2)CC1 [TCMDC-133030]	-14.7%
CCCc1cc(Cc2cnc(N)nc2N)cc(CCC)c1O [TCMDC-137695]	-57.47%
Cc1cnc(C(=O)Nc2cccc(-c3cccc(-c4nc5c(C)cccc5[nH]4)c3)c2)cn1 [TCMDC-137030]	-21.98%
O=C(/C=C/c1ccc(Cl)cc1)NCCCCCN1CCC(c2c[nH]c3ccccc23)CC1 [TCMDC-139234]	97.27%
O=C(Cn1c(CCc2cccc(F)c2F)nc(=O)c2ccccc21)N(CCCN1CCCCC1)Cc1ccc(-c2ccc(C(F)(F)F)cc2)cc1 [TCMDC-141053]	101.4%
COC(=O)c1ccc2nc(-c3ccc(C(=O)NC4CCN(Cc5ccccc5)CC4)s3)[nH]c2c1 [TCMDC-140426]	-65.59%
O=C(/C=C/c1ccccc1Cl)Nc1ccc(Br)c(OCCN2CCC(O)(c3ccccc3)CC2)c1 [TCMDC-140960]	2.038%
COc1ccc(Nc2nc(NCc3cccc(NS(C)(=O)=O)c3)cc(-c3ccc(OC)cc3)n2)cc1 [TCMDC-133457]	-11.45%
O=S(=O)(NCCN1CCCC1)c1ccc(-c2cccc(CNCCc3cccs3)c2)cc1 [TCMDC-132374]	64.21%
Cc1cc(OCC(=O)Nc2ccc(-c3nc4ccccc4[nH]3)cc2)cc(C)c1Cl [TCMDC-125674]	-10.97%
Cc1[nH]nc2cc(Nc3nccc(Nc4ccc(Oc5ccccc5)cc4)n3)ccc12 [TCMDC-138573]	32.4%

SMILES	% Inhibition
CC(C)CCCC(C)(C)NC[C@@H](O)[C@H](Cc1ccccc1)NC(=O)c1cccc(CCC2CC2)c1 [TCMDC-136602]	71.1%
O=C(NCc1cccc(F)c1)Nc1cccc(-c2ccc(-c3nc4ccc(C(F)(F)F)cc4[nH]3)cc2)c1 [TCMDC-133288]	-40.45%
COc1cc(Nc2ccnc3cc(-c4nccs4)ccc23)ccc1OCCCc1nc2ccccc2[nH]1 [TCMDC-138339]	-6.497%
c1cncc(CN2CCN(Cc3ccc(-c4ccc(-c5nc6ccccc6[nH]5)s4)cc3)CC2)c1 [TCMDC-136765]	62.12%
CC[C@H]1CN(CCCC(=O)c2ccccc2)CC[C@H]1CCCc1ccnc2ccc(OC(=O)c3ccccc3)cc12 [TCMDC-131478]	92.9%
O=c1cc(N2CCNCC2)c(Cl)nn1Cc1ccc(NS(=O)(=O)c2ccc(Oc3ccccc3)cc2)cc1 [TCMDC-141701]	10.25%
COC(=O)c1ccc(CC(C)NCC(O)c2cccc(SC(F)(F)F)c2)cc1 (stereo not shown) [TCMDC-131494]	25.48%
CCS(=O)(=O)Nc1ccc2[nH]cc(C3CCN(CCC4CCN(C(=O)/C=C/c5ccc(Cl)c(Cl)c5)CC4)CC3)c2c1 [TCMDC-139930]	78.45%
CCCNCc1ccc(-c2ccc(CN(C(=O)c3nn(-c4ccccc4)nc3C)C3CCOCC3)cc2)nc1 [TCMDC-141547]	9.201%
COc1cc(N)cc2sc(N)nc12 [TCMDC-124235]	-47.26%
Cc1noc(C)c1-c1cccc(CNCc2ccc(-c3cccc(-c4nc5cccc(C)c5[nH]4)c3)cc2)c1.O=C(O)C(F)(F)F [TCMDC-133052]	-22.75%
Cc1cc(C)c2cc(CNCCCNc3nc4ccccc4[nH]3)[nH]c2c1 [TCMDC-140069]	42.15%
Cn1cnc(CCNC(=O)c2ccc(-c3cccc(-c4nc5cc(F)ccc5[nH]4)c3)cc2)c1 [TCMDC-132497]	-1.156%
COc1cc(F)c2ncc(Cl)c(CCN3CCC(NCc4ccc5c(c4)OCCO5)CC3)c2c1 [TCMDC-135624]	2.949%
CC(C)c1ccc(NC(=S)NN=Cc2ccccn2)cc1 [TCMDC-125520]	108.1%
CCN(CC)CC#Cc1ccc2[nH]c(C)c(Cl)c(=O)c2c1 [TCMDC-136162]	0.7622%
O=C(Nc1ccc(-c2nc3ccccc3[nH]2)cc1)c1ccc(S(=O)(=O)N2CCCCCC2)cc1 [TCMDC-125712]	-20.46%
NC1=NC(c2ccccc2)(c2ccccc2)C(=O)N1Cc1ccc(-c2cccnc2)cc1 [TCMDC-136999]	-17.43%
COc1cccc(NC(=O)c2nc(N3CCN(c4ccncc4)CC3)ccc2Cl)c1 [TCMDC-135104]	27.68%
Cc1cccc(C(=O)Nc2ccnc(N(C)C3CCN(CC(C)C)CC3)c2)c1 [TCMDC-135023]	-10.51%
c1ccc(N2CCN(c3cc(-c4cccnc4)nc(-c4ccncc4)n3)CC2)nc1 [TCMDC-125418]	44.02%

SMILES	% Inhibition
ON=C1CCc2cc(-c3cc(-c4ccc(OC5CCNCC5)cc4)oc3-c3ccncc3)ccc21 [TCMDC-141381]	91.63%
CC1CCCN1Cc1ccc(-c2ccc3c(=O)cc(CCc4cccc(F)c4F)n(CC(=O)N(C)Cc4ccc(-c5ccc(C(F)(F)F)cc5)cc4)c3n2)cc1 (stereo not drawn) [TCMDC-136564]	30.5%
CCOC(=O)CN(c1ccc(Br)cc1OCCOc1cc(Br)ccc1N(CC(=O)OCC)C(C)C(=O)OCC)C(C)C(=O)OCC (stereo not shown) [TCMDC-132003]	102%
O=[N+]([O-])c1ccc(N2CCCN(C(=S)Nc3ccc(F)cc3Br)CC2)nc1 [TCMDC-124054]	81.59%
Cc1cc(N2CCCC2)nc(Nc2ccc(NC(=O)c3cccc(F)c3)cc2)n1 [TCMDC-124709]	-4.91%
c1cc(CNC2CCN(CC3CCCCC3)CC2)cc(-n2ccnc2)c1 [TCMDC-141657]	70.67%
Cc1cc(CN2CCCN(c3ccc4c(c3)CCN(Cc3ccc(-c5ncc[nH]5)cc3)CC4)CC2)n(C)n1 [TCMDC-136550]	22.45%
Cc1ccc(NC(=O)c2ccc(CN3CCCN(CC4CCCCC4)CC3)cc2)cc1 [TCMDC-136397]	-64.33%
CC(C)CCN1CCC(Oc2ccc(NC(=O)c3ccco3)cc2Cl)CC1 [TCMDC-133976]	100.7%
NC(N)=Nc1nc(-c2cccc(NC(=O)CCCCCCCON3C(N)=NC(N)=NC34CCCCC4)c2)cs1 [TCMDC-140420]	-29.14%
Cc1noc(-c2ccc3c(c2)CCN(CCC2CCC(NC(=O)/C=C/c4cccc(Cl)c4)CC2)CC3)n1 (stereo not drawn) [TCMDC-139877]	-87.8%
CC(Cc1ccc(Oc2ccc(Cl)cc2)cc1)NCC(O)c1cccc(Cl)c1 (stereo not shown) [TCMDC-131511]	4.056%
Cc1cc(-c2ccc(CNCc3ccc(F)cc3)cc2)ccc1S(=O)(=O)NCCN1CCCC1 [TCMDC-132291]	38.43%
CC[C@H]1CN2CC[C@@H]1C[C@H]2[C@H](O)c1cc(N2CCC(O)(c3ccccc3)CC2)nc2ccc(OC)cc12 [TCMDC-141438]	44.1%
CS(=O)(=O)Nc1ccc2[nH]cc(C3CCN(CC4CCC(NC(=O)/C=C/c5ccc(Cl)c(Cl)c5)CC4)CC3)c2c1 (stereo not shown) [TCMDC-139641]	-16.95%
O=C(c1ccc([N+](=O)[O-])o1)N1CCC(c2cn(Cc3cccc(F)c3)c3ccccc23)CC1 [TCMDC-124804]	44.33%
c1cc2nc(CCCCCc3nc4ccc(C5=N[C@@H]6CCCC[C@@H]6N5)cc4[nH]3)[nH]c2cc1C1=N[C@@H]2CCCC[C@@H]2N1 [TCMDC-137237]	-19.86%
Cc1cc(Nc2ccc(OCc3ccccc3Cl)cc2)c2cc(Cl)ccc2n1 [TCMDC-123799]	-30.43%
CCOc1cc2ncnc(Nc3ccc(OCc4ccccc4F)c(Cl)c3)c2cc1OCC [TCMDC-131914]	3.797%
